# Results as given in PubChem BioAssay AID1159580 (chemical genetic matrix, 2015).
# The campaign covered roughly 5,500 compounds. About 2,000 (36%) were called active. Another 18% or so got no clear call; they are omitted. The list shows a part of the results. Unmarked numbers belong to inactive results. No stated cut-off is given here; in the data, active means normalized growth mostly below about 0.91 (no sharp cut-off); inconclusive means no clear call, values can overlap the other calls; inactive means mostly above about 0.92.
# Assay: chemical genetic growth profiling, strain panel (AID 1159580);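 further: tested at 20 µM; growth read once vehicle control cultures reached saturation at 30 °C; 1 = growth at the plate median or of vehicle wells; lower values mean less growth of the strain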
# Details: growth OD
smiles,measurement,setting,value
Oc1cccc2cccnc12,normalized growth,"S. cerevisiae deletion strains, locus YKL009W, strain mrt4, active compounds read low",0.741 (active)
same,normalized growth,"S. cerevisiae deletion strains, locus YKL068W, active compounds read low",0.0531 (active)
same,normalized growth,"S. cerevisiae deletion strains, locus YKL085W, strain MDH1 (second series), active compounds read low",0.0521 (active)
same,normalized growth,"S. cerevisiae deletion strains, locus YKL085W, strain MDH1, active compounds read low",0.0521 (active)
same,normalized growth,"S. cerevisiae deletion strains, locus YKL160W, strain elf1, active compounds read low",0.0679 (active)
same,normalized growth,"S. cerevisiae deletion strains, locus YKL190W, strain CNB1, active compounds read low",0.0517 (active)
same,normalized growth,"S. cerevisiae deletion strains, locus YKR001C, strain vps1, active compounds read low",0.0622 (active)
same,normalized growth,"S. cerevisiae deletion strains, locus YKR026C, strain gcn3, active compounds read low",0.356 (active)
same,normalized growth,"S. cerevisiae deletion strains, locus YKR091W, strain srl3, active compounds read low",0.5 (active)
same,normalized growth,"S. cerevisiae deletion strains, locus YLL001W, strain dnm1, active compounds read low",0.0604 (active)
same,normalized growth,"S. cerevisiae deletion strains, locus YLL026W, active compounds read low",0.0573 (active)
same,normalized growth,"S. cerevisiae deletion strains, locus YLL041C, strain sdh2, active compounds read low",0.132 (active)
same,normalized growth,"S. cerevisiae deletion strains, locus YLR027C, strain aat2, active compounds read low",0.0569 (active)
same,normalized growth,"S. cerevisiae deletion strains, locus YLR039C, strain RIC1, active compounds read low",0.0939 (active)
same,normalized growth,"S. cerevisiae deletion strains, locus YLR058C, strain SHM2, active compounds read low",0.786 (active)
same,normalized growth,"S. cerevisiae deletion strains, locus YLR102C, strain apc9, active compounds read low",0.0613 (active)
same,normalized growth,"S. cerevisiae deletion strains, locus YLR113W, strain HOG1, active compounds read low",1.04
same,normalized growth,"S. cerevisiae deletion strains, locus YLR221C, strain rsa3, active compounds read low",0.0643 (active)
same,normalized growth,"S. cerevisiae deletion strains, locus YLR258W, strain gsy2, active compounds read low",0.0623 (active)
same,normalized growth,"S. cerevisiae deletion strains, locus YLR262C, strain YPT6 (second series), active compounds read low",0.0792 (active)
same,normalized growth,"S. cerevisiae deletion strains, locus YLR262C, strain YPT6, active compounds read low",0.124 (active)
same,normalized growth,"S. cerevisiae deletion strains, locus YLR268W, strain sec22, active compounds read low",0.0693 (active)
same,normalized growth,"S. cerevisiae deletion strains, locus YLR320W, strain mms22, active compounds read low",0.0884 (active)
same,normalized growth,"S. cerevisiae deletion strains, locus YLR330W, strain CHS5, active compounds read low",0.0553 (active)
same,normalized growth,"S. cerevisiae deletion strains, locus YLR342W, strain FKS1 (second series), active compounds read low",0.0627 (active)
same,normalized growth,"S. cerevisiae deletion strains, locus YLR342W, strain FKS1, active compounds read low",0.0636 (active)
same,normalized growth,"S. cerevisiae deletion strains, locus YLR357W, strain rsc2, active compounds read low",0.117 (active)
same,normalized growth,"S. cerevisiae deletion strains, locus YLR370C, strain arc18, active compounds read low",0.0611 (active)
same,normalized growth,"S. cerevisiae deletion strains, locus YLR371W, strain rom2, active compounds read low",0.0611 (active)
same,normalized growth,"S. cerevisiae deletion strains, locus YLR384C, strain iki3, active compounds read low",0.0615 (active)
same,normalized growth,"S. cerevisiae deletion strains, locus YLR418C, strain cdc73, active compounds read low",0.0961 (active)
same,normalized growth,"S. cerevisiae deletion strains, locus YML016C, strain PPZ1, active compounds read low",0.0529 (active)
same,normalized growth,"S. cerevisiae deletion strains, locus YML032C, strain rad52, active compounds read low",0.385 (active)
same,normalized growth,"S. cerevisiae deletion strains, locus YML120C, strain ndi1, active compounds read low",0.0583 (active)
same,normalized growth,"S. cerevisiae deletion strains, locus YML124C, strain tub3, active compounds read low",0.0625 (active)
same,normalized growth,"S. cerevisiae deletion strains, locus YMR058W, strain fet3, active compounds read low",0.0576 (active)
same,normalized growth,"S. cerevisiae deletion strains, locus YMR078C, strain ctf18, active compounds read low",0.553 (active)
same,normalized growth,"S. cerevisiae deletion strains, locus YMR125W, strain sto1, active compounds read low",0.0733 (active)
same,normalized growth,"S. cerevisiae deletion strains, locus YMR129W, active compounds read low",0.0569 (active)
same,normalized growth,"S. cerevisiae deletion strains, locus YMR205C, strain PFK2, active compounds read low",0.214 (active)
same,normalized growth,"S. cerevisiae deletion strains, locus YMR223W, strain ubp8, active compounds read low",0.0625 (active)
same,normalized growth,"S. cerevisiae deletion strains, locus YMR231W, strain pep5, active compounds read low",0.0683 (active)
same,normalized growth,"S. cerevisiae deletion strains, locus YMR307W, strain GAS1, active compounds read low",0.108 (active)
same,normalized growth,"S. cerevisiae deletion strains, locus YNL067W, strain RPL9B, active compounds read low",0.0496 (active)
same,normalized growth,"S. cerevisiae deletion strains, locus YNL071W, strain lat1, active compounds read low",0.0618 (active)
same,normalized growth,"S. cerevisiae deletion strains, locus YNL183C, strain NPR1, active compounds read low",0.919
same,normalized growth,"S. cerevisiae deletion strains, locus YNL209W, strain ssb2, active compounds read low",0.0612 (active)
same,normalized growth,"S. cerevisiae deletion strains, locus YNL233W, strain BNI4, active compounds read low",0.0522 (active)
same,normalized growth,"S. cerevisiae deletion strains, locus YNL248C, strain rpa49, active compounds read low",0.0751 (active)
same,normalized growth,"S. cerevisiae deletion strains, locus YNL250W, strain rad50, active compounds read low",0.0636 (active)
same,normalized growth,"S. cerevisiae deletion strains, locus YNL271C, strain bni1, active compounds read low",0.0611 (active)
same,normalized growth,"S. cerevisiae deletion strains, locus YNL298W, strain CLA4, active compounds read low",0.0629 (active)
same,normalized growth,"S. cerevisiae deletion strains, locus YNL307C, strain MCK1, active compounds read low",0.0661 (active)
same,normalized growth,"S. cerevisiae deletion strains, locus YNL322C, strain KRE1 (second series), active compounds read low",0.0706 (active)
same,normalized growth,"S. cerevisiae deletion strains, locus YNL322C, strain KRE1, active compounds read low",0.0518 (active)
same,normalized growth,"S. cerevisiae deletion strains, locus YNR049C, strain mso1, active compounds read low",0.0568 (active)
same,normalized growth,"S. cerevisiae deletion strains, locus YNR052C, strain pop2, active compounds read low",0.749 (active)
same,normalized growth,"S. cerevisiae deletion strains, locus YOL006C, strain TOP1, active compounds read low",0.113 (active)
same,normalized growth,"S. cerevisiae deletion strains, locus YOL012C, strain htz1",0.214
same,normalized growth,"S. cerevisiae deletion strains, locus YOL147C, strain pex11, active compounds read low",0.127 (active)
same,normalized growth,"S. cerevisiae deletion strains, locus YOR001W, strain rrp6, active compounds read low",0.0671 (active)
same,normalized growth,"S. cerevisiae deletion strains, locus YOR061W, strain CKA2, active compounds read low",0.0507 (active)
same,normalized growth,"S. cerevisiae deletion strains, locus YOR069W, strain VPS5, active compounds read low",0.0519 (active)
same,normalized growth,"S. cerevisiae deletion strains, locus YOR070C, strain gyp1, active compounds read low",0.0577 (active)
same,normalized growth,"S. cerevisiae deletion strains, locus YOR080W, strain dia2, active compounds read low",0.0646 (active)
same,normalized growth,"S. cerevisiae deletion strains, locus YOR083W, strain WHI5, active compounds read low",0.167 (active)
same,normalized growth,"S. cerevisiae deletion strains, locus YOR106W, strain vam3, active compounds read low",0.0652 (active)
same,normalized growth,"S. cerevisiae deletion strains, locus YOR136W, strain idh2, active compounds read low",0.0689 (active)
same,normalized growth,"S. cerevisiae deletion strains, locus YOR144C, strain elg1, active compounds read low",0.712 (active)
same,normalized growth,"S. cerevisiae deletion strains, locus YOR184W, strain ser1, active compounds read low",0.0694 (active)
same,normalized growth,"S. cerevisiae deletion strains, locus YOR231W, strain MKK1, active compounds read low",0.916
same,normalized growth,"S. cerevisiae deletion strains, locus YOR265W, strain rbl2, active compounds read low",0.0565 (active)
same,normalized growth,"S. cerevisiae deletion strains, locus YOR270C, strain vph1, active compounds read low",0.0934 (active)
same,normalized growth,"S. cerevisiae deletion strains, locus YOR290C, strain snf2, active compounds read low",0.0963 (active)
same,normalized growth,"S. cerevisiae deletion strains, locus YOR316C, strain cot1, active compounds read low",0.0587 (active)
same,normalized growth,"S. cerevisiae deletion strains, locus YPL051W, strain arl3, active compounds read low",0.063 (active)
same,normalized growth,"S. cerevisiae deletion strains, locus YPL055C, strain LGE1, active compounds read low",0.0702 (active)
same,normalized growth,"S. cerevisiae deletion strains, locus YPL078C, strain atp4, active compounds read low",0.0642 (active)
same,normalized growth,"S. cerevisiae deletion strains, locus YPL106C, strain sse1, active compounds read low",0.104 (active)
same,normalized growth,"S. cerevisiae deletion strains, locus YPL240C, strain hsp82, active compounds read low",0.112 (active)
same,normalized growth,"S. cerevisiae deletion strains, locus YPL241C, strain CIN2, active compounds read low",0.0551 (active)
same,normalized growth,"S. cerevisiae deletion strains, locus YPL256C, strain CLN2, active compounds read low",0.971
same,normalized growth,"S. cerevisiae deletion strains, locus YPR119W, strain clb2, active compounds read low",0.0623 (active)
same,normalized growth,"S. cerevisiae deletion strains, locus YPR141C, strain kar3, active compounds read low",0.0649 (active)
same,normalized growth,"S. cerevisiae deletion strains, locus YPR163C, strain tif3, active compounds read low",0.0763 (active)
same,normalized growth,"S. cerevisiae deletion strains, locus YPR167C, strain met16, active compounds read low",0.0614 (active)
same,normalized growth,"S. cerevisiae deletion strains, strain wtn01, active compounds read low",0.0583 (active)
same,normalized growth,"S. cerevisiae strains, strain wild type, active compounds read low",0.0541 (active)
